Results taken from PubChem BioAssay AID1159580 (chemical genetic matrix, 2015).
The campaign covered roughly 5,500 compounds. About 2,000 (36%) were called active. Not shown: some 18% with an inconclusive outcome. Rule as the data show it: active = normalized growth mostly below about 0.91 (no sharp cut-off); inconclusive = no clear call, values can overlap the other calls; inactive = mostly above about 0.92. The list shows a part of the results.

Assay: chemical genetic growth profiling, strain panel (AID 1159580);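 also: tested at 20 µM; growth read once vehicle control cultures reached saturation at 30 °C; 1 = growth at the plate median or of vehicle wells; lower values mean less growth of the strain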
Details: S. cerevisiae deletion strains, growth OD

Measured: normalized growth

C[Se]C[C@H](N)C(=O)O
inactive: locus YAL013W, strain DEP1, active compounds read low 0.981 | locus YAL040C, strain CLN3, active compounds read low 1.05 | locus YCL061C, strain MRC1 (second series), active compounds read low 0.983 | locus YDR150W, strain NUM1, active compounds read low 1 | locus YDR363W, strain ESC2, active compounds read low 0.949 | locus YER002W, strain NOP16, active compounds read low 0.984 | locus YNL175C, strain NOP13, active compounds read low 0.953 | locus YNL197C, strain WHI3, active compounds read low 0.981 | locus YNL224C, strain SQS1, active compounds read low 0.97 | locus YNL322C, strain KRE1, active compounds read low 0.981 | locus YOR083W, strain WHI5 (second series), active compounds read low 0.984 | locus YPL241C, strain CIN2, active compounds read low 0.983
